Assay results published in PubChem BioAssay (Tox21).
Activity calls are given as the source filed them. Entries that show only a call come without a potency. Unless noted, the call rests on the fitted dose curve; in most records, active means well fitted curve in the direction sought with a large enough effect in the repeat runs; inconclusive means weak or mixed curves; inactive means no such curve, though single readings can be large; an effect the other way counts as inactive or inconclusive.

Columns and labels:
[1] = qHTS assay to identify small molecule antagonists of the thyroid receptor (TR) signaling pathway - cell viability counter screen (AID 743064); further: nearly all actives have a fitted effect of over 50% in size; further: potency means the concentration at half of the fitted maximal effect
Method in brief: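 In-well cytotoxicity read by CellTiter-Fluor (30 min, 37 C) following 23.5 h exposure of GH3 cells bearing a TRE-luciferase sensor. Compounds were added alongside 1 nM (final) T3 to drive TR transactivation.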

[2] = qHTS assay to identify small molecule antagonists of the thyroid receptor (TR) signaling pathway (AID 743065); further: nearly all actives have a fitted effect of over 55% in size; further: potency means the concentration at half of the fitted maximal effect
Method in brief: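 GH3.TRE-Luc rat pituitary cells (two TREs driving luciferase) were dosed with compound, then stimulated with 1 nM T3 (final) for 23.5 h at 37 C. ONE-Glo luminescence was the read-out, with CellTiter-Fluor fluorescence as the cytotoxicity counter-screen.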

[3] = test system: thyroid hormone receptor (rat, GH3 cells); test: qHTS assay to identify small molecule agonists of the thyroid receptor (TR) signaling pathway (AID 743066; calls by dose curve)
[4] = qHTS assay to identify small molecule antagonists of the estrogen receptor alpha (ER-alpha) signaling pathway - cell viability counter screen (AID 743074; calls by dose curve;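 further: HEK293 cells carrying ER-alpha-UAS-bla reporter stimulated with 17beta-estradiol; nearly all actives have a fitted effect of over 45% in size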)
[5] = qHTS assay to identify small molecule antagonists of the estrogen receptor alpha (ER-alpha) signaling pathway using the BG1 cell line - cell viability counter screen (AID 743081);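 further: compound given together with 17beta-estradiol as the ER stimulus; nearly all actives have a fitted effect of over 45% in size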; further: potency means the concentration at half of the fitted maximal effect
[6] = target: Aromatase (Homo sapiens) (UniProt P11511); test: qHTS assay to identify aromatase inhibitors (AID 743083); further: nearly all actives have a fitted effect of over 55% in size; further: potency means the concentration at half of the fitted maximal effect
[7] = target: Estrogen receptor (Homo sapiens) (UniProt P03372); test: qHTS assay to identify small molecule agonists of the estrogen receptor alpha (ER-alpha) signaling pathway using the BG1 cell line (AID 743079); further: nearly all actives have a fitted effect of over 20% in size; further: potency means the concentration at half of the fitted maximal effect
[8] = target: Estrogen receptor (Homo sapiens) (UniProt P03372); test: qHTS assay to identify small molecule agonists of the estrogen receptor alpha (ER-alpha) signaling pathway (AID 743075; calls by dose curve;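 further: HEK293 GripTite cells with ER-alpha and UAS-driven beta-lactamase reporter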; further: potency means the concentration at half of the fitted maximal effect)
[9] = qHTS assay to identify small molecule antagonists of the estrogen receptor alpha (ER-alpha) signaling pathway using the BG1 cell line (AID 743080; calls by dose curve;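 further: BG1 cells stimulated with 17beta-estradiol alongside compound; nearly all actives have a fitted effect of over 25% in size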; further: potency means the concentration at half of the fitted maximal effect)
Method in brief: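 Endogenous full-length ER-alpha in BG1-Luc-4E2 cells drives a stably integrated 4×ERE luciferase gene; compounds were tested against 17beta-estradiol over 21.5 h, with luminescence and multiplexed viability fluorescence recorded.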

[10] = target: Estrogen receptor (Homo sapiens) (UniProt P03372); test: qHTS assay to identify small molecule antagonists of the estrogen receptor alpha (ER-alpha) signaling pathway (AID 743069; active means well fitted curve in the direction sought with a large enough effect in the signal ratio in the repeat runs, not every such curve was filed as active; inconclusive means weak or mixed curves, or effect the other way; inactive means no such curve, though single readings can be large or run the other way; the % refers to the signal ratio; further: potency means the concentration at half of the fitted maximal effect)
Method in brief: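 Beta-lactamase FRET fluorescence is read after 2 hr at room temperature with LiveBLAzer B/G substrate. Before that, ER-alpha-bla HEK293 cells sit 4 hr after plating, then receive compound plus 17beta-estradiol and incubate 18 hr at 37C.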

Sequence of Estrogen receptor (Homo sapiens) (P03372 whole entry, looked up): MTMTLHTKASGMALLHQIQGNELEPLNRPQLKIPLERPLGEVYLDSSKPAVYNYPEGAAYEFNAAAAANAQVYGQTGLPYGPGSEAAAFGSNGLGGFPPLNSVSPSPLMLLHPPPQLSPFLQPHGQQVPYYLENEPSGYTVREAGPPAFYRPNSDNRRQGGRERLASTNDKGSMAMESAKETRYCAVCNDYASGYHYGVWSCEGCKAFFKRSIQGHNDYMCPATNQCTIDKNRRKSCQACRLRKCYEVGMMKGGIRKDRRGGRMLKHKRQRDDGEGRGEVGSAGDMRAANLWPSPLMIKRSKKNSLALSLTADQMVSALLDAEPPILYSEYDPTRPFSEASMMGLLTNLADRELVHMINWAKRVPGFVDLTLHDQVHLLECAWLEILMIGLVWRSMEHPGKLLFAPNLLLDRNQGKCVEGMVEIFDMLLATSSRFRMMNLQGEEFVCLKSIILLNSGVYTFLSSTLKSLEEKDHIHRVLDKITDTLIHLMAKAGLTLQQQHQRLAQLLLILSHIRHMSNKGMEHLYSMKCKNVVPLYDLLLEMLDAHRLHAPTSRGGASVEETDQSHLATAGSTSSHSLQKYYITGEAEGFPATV
Sequence of Aromatase (Homo sapiens) (P11511 whole entry, looked up): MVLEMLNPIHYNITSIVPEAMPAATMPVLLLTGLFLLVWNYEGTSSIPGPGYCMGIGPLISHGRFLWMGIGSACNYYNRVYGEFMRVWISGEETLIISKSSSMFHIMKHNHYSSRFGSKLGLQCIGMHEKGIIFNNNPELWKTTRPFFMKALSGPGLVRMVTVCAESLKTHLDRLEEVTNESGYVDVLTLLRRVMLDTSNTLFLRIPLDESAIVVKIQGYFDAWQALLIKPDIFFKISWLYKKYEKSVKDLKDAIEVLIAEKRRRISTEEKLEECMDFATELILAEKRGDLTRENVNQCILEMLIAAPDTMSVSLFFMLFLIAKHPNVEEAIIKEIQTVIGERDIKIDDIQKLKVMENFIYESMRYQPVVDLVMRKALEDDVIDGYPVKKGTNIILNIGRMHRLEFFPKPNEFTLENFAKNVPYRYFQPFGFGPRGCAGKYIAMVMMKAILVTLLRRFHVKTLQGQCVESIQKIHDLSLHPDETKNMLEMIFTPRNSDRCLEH

SMILES	Potency [1]	Potency [2]	Potency [3]	outcome [4]	Potency [5]	Potency [6]	Potency [7]	Potency [8]	Potency [9]	Potency [10]
O=C(/C=C/c1ccc(O)c(O)c1)O[C@@H]1C[C@](O)(C(=O)O)C[C@@H](O)[C@H]1O	inactive	inactive	inactive	inactive	inactive	–	–	–	–	–
CCCCC(CC)(CO)CO	inactive	inactive	inactive	inactive	inactive	inactive	–	–	–	–
CCN(CC)C(C)=O	inactive	inactive	inactive	inactive	inactive	inactive	–	–	–	–
O=C(NS(=O)(=O)/C=C/c1cccs1)c1ccc(F)cc1Br	inactive	inactive	inactive	inactive	inactive	inactive	68.6 µM (active)	–	–	–
CC(C)CCCCCCOC(=O)c1ccc(C(=O)OCCCCCCC(C)C)c(C(=O)OCCCCCCC(C)C)c1	inactive	inactive	inactive	inactive	inactive	inactive	–	–	–	–
CC1(C)[C@H]2CC[C@]1(C)[C@H](O)C2	inactive	inactive	inactive	inactive	inactive	inactive	–	–	–	–
CCCCCC/C=C/C=O	inactive	inactive	inactive	inactive	inactive	inactive	–	–	–	–
NCc1ccccc1	inactive	inactive	inactive	inactive	inactive	–	–	–	–	–
CCCCCCCCCCCCCCCCCBr	inactive	inactive	inactive	inactive	inactive	inactive	–	–	–	–
Nc1nc(N)c(-c2ccccc2)s1	inactive	inactive	inactive	inactive	inactive	inactive	–	–	–	–
O=C(c1ccccc1)c1ccc2n1CCC2C(=O)O (configuration not stated)	inactive	inactive	inactive	inactive	inactive	inactive	–	–	–	–
C[C@@H](C1=C(CCN(C)C)Cc2ccccc21)c1ccccn1	29.8 µM (active)	26.6 µM (active)	inactive	inactive	inactive	–	–	–	–	–
Cn1c(N)nc2nc[nH]c2c1=O	inactive	inactive	inactive	inactive	inactive	inactive	–	–	–	–
CC(=O)[C@@]1(O)CC[C@H]2[C@@H]3C[C@H](C)C4=CC(=O)CC[C@]4(C)[C@H]3CC[C@@]21C	inactive	11.9 µM (active)	inactive	inactive	inactive	inactive	–	inactive	–	–
O=C(O)C(c1ccc(Cl)cc1)c1ccc(Cl)cc1	inactive	inactive	inactive	inactive	inactive	–	–	inactive	inactive	–
NC(=S)N/N=C/c1cccnc1	inactive	inactive	inactive	inactive	inactive	inactive	–	–	–	–
CN1CCC[C@@H]1c1cccnc1	inactive	inactive	inactive	inactive	inactive	inactive	–	–	inactive	–
O=CNc1ccccc1	inactive	inactive	inactive	inactive	inactive	inactive	–	–	–	–
CN(c1nccc(=O)[nH]1)C1CCN(c2nc3ccccc3n2Cc2ccc(F)cc2)CC1	inactive	inactive	inactive	inactive	inactive	inactive	–	inactive	inactive	–
O=C1c2cccc(O)c2C(=O)c2c(O)cc(CO)cc21	inactive	inactive	inactive	inactive	inactive	inactive	–	inactive	–	–
CC(C)c1ccccc1C(C)C	54.5 µM (active)	61.2 µM (active)	inactive	inactive	inactive	inactive	–	–	–	–

SMILES	Potency [1]	Potency [2]	Potency [3]	outcome [4]	Potency [5]	Potency [6]	Potency [7]	Potency [8]	Potency [9]	Potency [10]
CCCC[C@H]1CN(CC2CCOCC2)C(=O)OC12CCN(C1(C)CCN(C(=O)c3c(C)ncnc3C)CC1)CC2	inactive	inactive	inactive	inactive	inactive	inactive	–	–	–	–
O=C(O)c1cccc(N(Cc2cccnc2)c2ccc(OC(F)F)c(OC(F)F)c2)c1	inactive	inactive	inactive	inactive	inactive	–	–	–	–	–
CN(C(=O)CCCOc1ccc2[nH]c(=O)ccc2c1)C1CCCCC1	inactive	inactive	inactive	inactive	inactive	inactive	–	–	–	–
Cc1ccccn1	inactive	inactive	inactive	inactive	inactive	inactive	–	–	–	–
CCCCCCCCCC=O	inactive	inactive	inactive	inactive	inactive	inactive	–	inactive	inactive	–
CN1CCC(=C2c3ccccc3C=Cc3ccccc32)CC1	15 µM (active)	16.8 µM (active)	inactive	–	inactive	inactive	inactive	inactive	–	–
Cc1cccc(Oc2ccccc2)c1	inactive	–	inactive	inactive	inactive	–	inactive	inactive	inactive	inactive
Cn1sccc1=O	30.6 µM (active)	30.6 µM (active)	–	inactive	inactive	inactive	–	inactive	inactive	inactive
CCCCc1cc2ccccc2c(OCCN(C)C)n1	8.04 µM (active)	9.02 µM (active)	inactive	inactive	–	inactive	–	–	–	–
CN(C)CC/C=C1\c2ccccc2COc2ccccc21	13.3 µM (active)	23.7 µM (active)	–	inactive	inactive	inactive	–	–	–	–
C=CC(=O)OCC(C)OCC(C)OCC(C)OC(=O)C=C (configuration not stated)	38.6 µM (active)	24.3 µM (active)	–	inactive	inactive	43.3 µM (active)	–	61.7 µM [activator] (active)	–	–
CCN(CC)CCNC(C(=O)OCCC(C)C)c1ccccc1 (configuration not stated)	inactive	–	inactive	inactive	inactive	inactive	inactive	inactive	inactive	inactive
CC(=O)Nc1ccc(/C=N/NC(N)=S)cc1	inactive	inactive	inactive	inactive	inactive	inactive	–	–	–	–
CCOC(=O)[C@H](CCc1ccccc1)N[C@H]1CCc2ccccc2N(CC(=O)O)C1=O	5.31 µM (active)	8.41 µM (active)	–	inactive	inactive	15 µM (active)	–	–	–	–
CCOc1nc2cccc(C(=O)O)c2n1Cc1ccc(-c2ccccc2-c2nn[nH]n2)cc1	29.8 µM (active)	29.8 µM (active)	–	inactive	inactive	inactive	0.0376 µM (active)	inactive	2.66 µM (active)	0.425 µM [inconclusive] (active)
C[Si](C)O[Si](C)(C)O[Si](C)(C)O[Si](C)C	inactive	inactive	–	inactive	inactive	inactive	inactive	inactive	inactive	inactive
CCCCOc1cc(C(=O)OCCN(CC)CC)ccc1N	inactive	–	inactive	inactive	inactive	inactive	inactive	inactive	inactive	inactive
Cc1c(Cn2ccnc2)c2ccccc2n1CCC(=O)O	inactive	inactive	inactive	–	inactive	inactive	–	–	–	–
Cc1ccc(C(C)c2ccc(C)c(C)c2)cc1C	inactive	–	inactive	inactive	inactive	inactive	inactive	inactive	inactive	inactive
CCCCCc1ccc(N)cc1	inactive	inactive	inactive	–	inactive	–	inactive	inactive	–	–
O=C(O)[C@@H]1[C@H]2C[C@H]3c4[nH]c5ccccc5c4CCN3C[C@@H]2CC[C@@H]1O	inactive	–	inactive	inactive	inactive	inactive	inactive	inactive	–	inactive

SMILES	Potency [1]	Potency [2]	Potency [3]	outcome [4]	Potency [5]	Potency [6]	Potency [7]	Potency [8]	Potency [9]	Potency [10]
CN1CCN(C2=Nc3cc(Cl)ccc3Nc3ccccc32)CC1	13.3 µM (active)	23.7 µM (active)	–	inactive	inactive	inactive	–	inactive	inactive	–
OCCC1CCCCN1 (configuration not stated)	inactive	inactive	–	inactive	inactive	inactive	inactive	inactive	inactive	inactive
CC(O)C1CCCCC1 (configuration not stated)	inactive	inactive	inactive	–	inactive	inactive	–	–	–	–
COc1ccccc1OC(=O)Oc1ccccc1OC	inactive	inactive	inactive	inactive	inactive	inactive	–	–	–	–
O=C(O)Cc1sc(-c2ccccc2)nc1-c1ccc(Cl)cc1	inactive	–	inactive	inactive	inactive	inactive	inactive	inactive	inactive	–
CCc1nn(C2CCCCC2)c2cc(C3(C#N)CCC(C(=O)O)CC3)ccc12 (configuration not stated)	34.4 µM (active)	61.1 µM (active)	–	inactive	inactive	38.6 µM (active)	inactive	–	inactive	13.8 µM [inconclusive] (active)
O=C(CCN1CCN2CCCC2C1)N1c2ccccc2Sc2ccc(Cl)cc21 (configuration not stated)	21.1 µM (active)	18.8 µM (active)	–	inactive	–	inactive	inactive	inactive	inactive	inactive
CCCCCOC(=O)c1ccc(O)cc1	inactive	–	inactive	inactive	inactive	–	17.4 µM (active)	55.6 µM [inconclusive] (active)	–	62.4 µM [inconclusive] (active)
CCCCCOC(=O)COc1cc(N2C(=O)C3=C(CCCC3)C2=O)c(F)cc1Cl	inactive	–	inactive	inactive	inactive	inactive	inactive	inactive	inactive	inactive
Nc1nc(CC(=O)O)cs1	inactive	inactive	inactive	inactive	inactive	inactive	–	–	–	–
CN1CCC(=C2c3ccccc3CCc3sccc32)CC1	21.1 µM (active)	26.6 µM (active)	–	inactive	inactive	inactive	–	inactive	inactive	inactive
CCCCOC(=O)/C=C\C(=O)OCCCC	inactive	–	inactive	inactive	inactive	inactive	inactive	inactive	inactive	inactive
S=C(S)NCCNC(=S)S	inactive	inactive	inactive	–	inactive	inactive	–	–	–	–
CCC(=O)OC(C)(C)C1CC=C(C)CC1 (configuration not stated)	inactive	inactive	inactive	–	inactive	inactive	–	inactive	inactive	–
CC(C)(C)c1ccc(OCC2CO2)cc1 (configuration not stated)	inactive	–	inactive	inactive	inactive	inactive	39.4 µM (active)	inactive	–	inactive
CCCCCC(CO)CCC (configuration not stated)	inactive	inactive	inactive	inactive	–	inactive	–	–	–	–
CC(C(=O)O)c1ccc(C(=O)c2ccccc2)s1 (configuration not stated)	inactive	inactive	–	inactive	inactive	inactive	–	inactive	–	inactive
O=C=NC1CCC(CC2CCC(N=C=O)CC2)CC1 (configuration not stated)	inactive	inactive	inactive	inactive	–	inactive	–	–	–	–
CCN(CCO)CCCC(C)Nc1ccnc2cc(Cl)ccc12 (configuration not stated)	inactive	inactive	inactive	inactive	inactive	inactive	–	–	–	–
CCCCOC(=O)c1ccccc1C(=O)OCC(CC)CCCC (configuration not stated)	inactive	inactive	inactive	–	inactive	inactive	inactive	inactive	inactive	–
NC(N)=NN=C(/C=C/c1ccc([N+](=O)[O-])o1)/C=C/c1ccc([N+](=O)[O-])o1	1.68 µM (active)	1.5 µM (active)	–	inactive	23.7 µM (active)	7.5 µM (active)	–	4.77 µM [activator] (active)	–	–
